Here are results for 15 compounds from the supplement of paper PMC6522484.

± gives the standard deviation of the averaged measurements.

For experiment [1], the system named is DLD1. Kind of experiment: cell viability (CellTiter-Glo) relative to plate median (fraction of plate median); higher = more viable cells. The settings on record: 5 µM; treatment time 24 h; reporter: 7TFP. In outline:
(§1)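 Values are well luminescence normalised to the plate median, from either a firefly luciferase or a CellTiterGlo readout on parallel plates. The cells, colorectal cancer lines stably transduced with lentiviral 7TFP or TCF4/Wnt firefly luciferase reporters, were treated with library compounds at a final 5 µM for 24 h. The mean of two independent replicates is listed.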
On the technique in general: Cellular ATP, detected with luciferase, serves as a proxy for viable cell number.

Experiment [2] deals with HCT116. The description is as above. The note with it: 5 µM; treatment time 24 h; reporter: TCF4/Wnt. The gist of the method:
as §1

Experiment [3] concerns SW480. The description is as above. The settings on record: 5 µM; treatment time 24 h; reporter: 7TFP. The gist of the method:
as §1

The subject of experiment [4] is DLD1. The experiment in a line: TCF/Wnt firefly luciferase reporter signal relative to plate median (fraction of plate median); higher = higher Wnt reporter signal. The note with it: 5 µM; treatment time 24 h; reporter: 7TFP. The gist of the method:
as §1

Experiment [5] concerns SW480. Described as above. The note with it: 5 µM; treatment time 24 h; reporter: 7TFP. The gist of the method: as §1

With `OCCN1CCN(CCCN2c3ccccc3Sc3ccc(C(F)(F)F)cc32)CC1`, the figures for the cell viability in experiment [1], in experiment [2] and in experiment [3] were 0.902 ± 0.082, 0.973 ± 0.019 and 1.05 ± 0.09, respectively. Further, the “TCF/Wnt firefly luciferase reporter signal” value in experiment [4] was determined as 0.927 ± 0.12; in experiment [5], 1.04 ± 0.1.

On to `CC(C)[N+]1(C)[C@@H]2CC[C@H]1C[C@@H](OC(=O)C(CO)c1ccccc1)C2` (stereo not given in full), for which the cell viability in experiment [1] was found to be 1.02 ± 0.13; in experiment [2], 0.989 ± 0.16; in experiment [3], 0.953 ± 0.065. The “TCF/Wnt firefly luciferase reporter signal” value worked out at 1 ± 0.013 in experiment [4] and 0.935 ± 0.076 in experiment [5].

For `O=C1OCCN1/N=C/c1ccc([N+](=O)[O-])o1`, the cell viability came out at 0.984 ± 0.023 in experiment [1], 1.05 ± 0.028 in experiment [2] and 0.999 ± 0.0014 in experiment [3]. Also, the results for the “TCF/Wnt firefly luciferase reporter signal” value in experiment [4] and in experiment [5] were 1.1 ± 0.078 and 1.05 ± 0.078, respectively.

Turning to `COc1cc(NS(=O)(=O)c2ccc(N)cc2)ncn1`, the figures for the cell viability in experiment [1], in experiment [2] and in experiment [3] were 0.88 ± 0.0092, 0.9455 ± 0.005 and 0.931 ± 0.037, respectively. Also, the results for the “TCF/Wnt firefly luciferase reporter signal” value in experiment [4] and in experiment [5] were 0.99 ± 0.028 and 0.941 ± 0.028, respectively.

`CC(C)NCC(O)c1ccc2ccccc2c1` (stereo not given): the cell viability in experiment [1] turned out to be 0.986 ± 0.035; in experiment [2], 1.01 ± 0.042; in experiment [3] it was 0.977 ± 0.0042. In addition, the “TCF/Wnt firefly luciferase reporter signal” value came out at 0.962 ± 0.097 in experiment [4] and 1 ± 0.069 in experiment [5].

As to `CCCCCC(=O)Cc1cc(O)cc(O)c1C(=O)Oc1cc(CC(=O)CCCCC)c(C(=O)O)c(OC)c1`, the cell viability in experiment [1] was 0.992 ± 0.04; in experiment [2], 1.01 ± 0.018; in experiment [3], 0.966 ± 0.012. Besides, the “TCF/Wnt firefly luciferase reporter signal” value in experiment [4] is 1.07 ± 0.15; in experiment [5] it was 1.14 ± 0.035.

`N#CN=C(NCCCCCCOc1ccc(Cl)cc1)Nc1ccncc1`: the cell viability is 0.954 ± 0.021 in experiment [1], 1.01 ± 0.03 in experiment [2] and 0.87 ± 0.046 in experiment [3]. The “TCF/Wnt firefly luciferase reporter signal” value in experiment [4] was found to be 1.15 ± 0.057; in experiment [5], 1.14 ± 0.21.

Consider `Cc1nnc(NS(=O)(=O)c2ccc(N)cc2)s1`, for which the cell viability in experiment [1] is 1.01 ± 0.016; in experiment [2], 1.04 ± 0.028; in experiment [3] it was 1.01 ± 0.15. Besides, the “TCF/Wnt firefly luciferase reporter signal” value in experiment [4] was determined as 0.957 ± 0.04; in experiment [5], 0.981 ± 0.056.

Take `CCCNC(C)C(=O)Nc1ccccc1C` (stereo not given): the cell viability in experiment [1] is 1 ± 0.013; in experiment [2], 0.972 ± 0.096; in experiment [3], 1.03 ± 0.028. Also, the “TCF/Wnt firefly luciferase reporter signal” value in experiment [4] is 0.912 ± 0.028; in experiment [5] it was 0.96 ± 0.03.

For the compound `CC1(C)C=CC(=O)[C@@]2(C)C1CC(=O)[C@]1(C)C2CC[C@@]2(C)[C@H](c3ccoc3)OC(=O)C3OC321` (stereo not given in full), the cell viability in experiment [1] is 1 ± 0.012; in experiment [2] it was 0.71 ± 0.61; in experiment [3] it was 0.998 ± 0.018. Besides, the “TCF/Wnt firefly luciferase reporter signal” value in experiment [4] was 0.99 ± 0.029; in experiment [5], 0.854 ± 0.13.

Consider `CN(C)CCN(Cc1cccs1)c1ccccn1`, for which the cell viability in experiment [1] amounted to 1.08 ± 0.028; in experiment [2], 1.04 ± 0.18; in experiment [3] it was 1 ± 0.015. Besides, the “TCF/Wnt firefly luciferase reporter signal” value in experiment [4] worked out at 1.01 ± 0.056; in experiment [5], 1.03 ± 0.028.

For the compound `CC1CCC2(OC1)OC1CC3C4CCC5C[C@@H](O)CCC5(C)C4=CCC3(C)C1[C@@H]2C` (stereo partly drawn) [3beta-HYDROXYISOALLOSPIROST-9(11)-ENE], the cell viability in experiment [1] is 1.02 ± 0.021; in experiment [2] it was 0.997 ± 0.12; in experiment [3], 0.973 ± 0.052. The entries for the “TCF/Wnt firefly luciferase reporter signal” value in experiment [4] and in experiment [5] were 1.02 ± 0.11 and 1.01 ± 0.016, respectively.

With `C[C@]12CCC(=O)C=C1CC[C@@H]1[C@@H]2[C@@H](O)C[C@@]2(C)[C@H]1CC[C@]2(O)C(=O)COC(=O)CCC(=O)O`, the cell viability in experiment [1] came out at 1.07 ± 0.042; in experiment [2], 1.11; in experiment [3], 1.03 ± 0.035. The figures for the “TCF/Wnt firefly luciferase reporter signal” value in experiment [4] and in experiment [5] were 1.01 ± 0.02 and 1 ± 0.099, respectively.

With `COc1cc2c(cc1OC)[C@@H]1C(=O)c3ccc4c(c3O[C@@H]1CO2)C=CC(C)(C)O4`, the results for the cell viability in experiment [1], in experiment [2] and in experiment [3] were 1.09 ± 0.021, 0.79 ± 0.14 and 1.02 ± 0.094, respectively. Besides, the “TCF/Wnt firefly luciferase reporter signal” value turned out to be 0.9 ± 0.1 in experiment [4] and 0.884 in experiment [5].

Turning to `c1coc(CNc2ncnc3[nH]cnc23)c1`, the cell viability in experiment [1] turned out to be 0.913 ± 0.09; in experiment [2], 0.845 ± 0.17; in experiment [3], 0.958 ± 0.04. Besides, the “TCF/Wnt firefly luciferase reporter signal” value in experiment [4] is 0.996 ± 0.1; in experiment [5], 1.04 ± 0.042.
